This note sets out measurements from PubChem BioAssay (Tox21).

Records with an inconclusive call do not appear. A call without a number means that no potency is given here. The source holds several records for some structures; these can differ, active in one and inactive in another. The source made the active and inactive calls. The call rests on the fitted dose curve; in most records, active means well fitted cell-killing curve with a large enough effect in the repeat runs; inconclusive means weak or mixed curves, or effect the other way; inactive means no such curve, though single readings can be large or run the other way.
Potency means the concentration at half of the fitted maximal effect.

The experiment in a line: qHTS assay to identify small molecule antagonists of the retinoid-related orphan receptor gamma (ROR-gamma) signaling pathway - cell viability counter screen (AID 1159520). Further: nearly all actives have a fitted effect of over 50% in size. Particulars: Tet-on RORgamma CHO cells viability, ATP luminescence, 16 h; series mostly up to 92.4 µM; activity, negative = cytotoxicity: at the top concentration. From the text: U.S. Tox21 Program National Center for Advancing Translational Sciences [NCATS] NIH Chemical Genomics Center [NCGC] U.S. Environmental Protection Agency [EPA] National Institutes of Environmental Health Sciences [NIEHS] National Toxicology Program [NTP] U.S. Food and Drug Administration [FDA] Tox21 Assay Overview: Nuclear steroid hormone receptors are involved in many biological processes including inflammatory responses, cell proliferation, and apoptosis. Environmental factors or compounds disrupting these nuclear receptor pathways and gene expression may promote susceptibility to immunotoxicants and autoimmune diseases. One important group of these expression factors are the retinoid-related orphan receptors. To assess compounds that may interfere with the retinoid-related orphan receptor gamma (ROR-gamma) transcription factor, a cell-based luciferase assay was used. The CHO cell-based assay utilizes a TET-inducible ROR expression factor and ROR response element-LUC reporter gene. Reporter gene activity was induced using Doxycycline Hyclate and measured after 16 hr incubation. Tet-on ROR gamma CHO cells were used to screen against the Tox21 10K compound library for cytotoxicity by measuring the viability of the cells based on the quantitation of the ATP.
Tox21 Assay Protocol Summary: Tet-on ROR gamma CHO cells were dispensed at 1,000 cells in 4 uL of culture medium per well into white wall/solid bottom 1536-well plates using a Multidrop Combi (Thermo Scientific, Waltham, MA) dispenser. Following incubation at 37 C and 5% CO2 for 4 hr, 23 nL of compounds dissolved in DMSO, positive controls or DMSO only were transferred by a Pintool station (Kalypsys, San Diego, CA) and after 2 hr incubation at 37 C, one ul of 1 uM (final concentration) of Doxycycline Hyclate was added to all the wells by using a Flying Reagent Dispenser (FRD) (Aurora Discovery, San Diego, CA). After 16 hr incubation at 37 C and 5% CO2, 5 uL of CellTiter-Glo reagent (Promega Corporation, Madison, WI) was added to each assay plate using FRD. After 30 min incubation at room temperature, luminescence was quantified on a ViewLux plate reader (Perkin Elmer, Waltham, MA).
(qHTS replaces the single test concentration by a dilution series.)
Take `CCCCCCC(C)(C)S`: the Potency entry was “inactive”.

In the case of `Cc1ccc(C(=O)O)o1`, the Potency entry is “inactive”.

On to `Cc1cc(=O)[nH]c(C(C)C)n1`, for which the Potency result was “inactive”.

As for `CCc1ccccc1O`, the Potency is 60.8 µM (active) and inactive.

With `O=C(c1ccc(O)cc1)c1ccc(O)cc1O`, the Potency result is “inactive”.

In the case of `Clc1cc(Cl)c(Cl)cc1Cl`, the Potency entry was “inactive”.

Take `O=C(O)c1cc(-c2ccccc2)nc2ccccc12`: the Potency entry is “inactive”.

`OCCOCCOCCOCCO`: the Potency result is “inactive”.

On to `O=C1O[C@H](CO)[C@@H](O)[C@H](O)[C@H]1O`, for which the Potency result was “inactive”.

Consider `CC(=O)CCc1ccccc1`, for which the Potency result was “inactive”.

For `COC(=O)c1ccccc1O`, the Potency result is “inactive”.

As to `CCOC(=O)C1OC1c1ccccc1` (stereo not given), the Potency result was “inactive”.

Turning to `CC(=O)Nc1ccc(C(=O)O)cc1`, the “activity, negative = cytotoxicity” value is 7.03% [at 42.5 µM] (inactive).

On to `O=S(=O)(O)c1cc(S(=O)(=O)O)c2c(N=Nc3ccccc3)c(O)ccc2c1`, for which the Potency result was “inactive”.

With `CCOC(=O)/C=C\C(=O)OCC`, the Potency result is “inactive”.

Regarding `Cc1cc(Cc2ccc(N)c(C)c2)ccc1N`, the Potency entry was “inactive”.

Turning to `C[C@@H]1O[C@@H](OC[C@H]2O[C@@H](Oc3c(-c4ccc(O)c(O)c4)oc4cc(O)cc(O)c4c3=O)[C@H](O)[C@@H](O)[C@@H]2O)[C@H](O)[C@H](O)[C@H]1O`, the Potency result is “inactive”.

In the case of `CC(C)(CO)COC(=O)C(C)(C)CO`, the Potency result is “inactive”.

With `O=C(Oc1ccccc1)c1ccc(O)cc1`, the Potency entry was “inactive”.

In the case of `O=C(O)c1ccc([N+](=O)[O-])cc1`, the Potency entry was “inactive”.

As for `CCCCCC/C=C/CCCCCCCC(=O)O`, the Potency entry was “inactive”.

Regarding `CCCCCCCCCCC=CC1CC(=O)OC1=O` (stereo not given), the Potency result is “inactive”.

As to `c1ccc2[nH]cnc2c1`, the Potency result was “inactive”.

With `NCCc1ccc(O)c(O)c1`, the Potency result was “inactive”.

`COCC(=O)O`: the Potency result was “inactive”.

Regarding `C=C(C)C(=O)OCCCCCCCCCCCC`, the Potency result is “inactive”.

As for `CC(C)(C)C1CCC(O)CC1` (stereo not given), the Potency result was “inactive”.

As for `NS(=O)(=O)c1cc2c(cc1Cl)NC=NS2(=O)=O`, the Potency result is “inactive”.

Turning to `Oc1ccc2ccccc2c1N=Nc1ccccc1`, the Potency result is “inactive”.

As for `CCCCCCCCCC(=O)O`, the Potency result was “inactive”.

As for `CCC(C)C=O` (stereo not given), the Potency entry was “inactive”.

For `Cc1cc(O)cc(C)c1Cl`, the Potency entry is “inactive”.

Consider `CCCCC(CC)C(=O)OCCOCCOCCOC(=O)C(CC)CCCC` (stereo not given), for which the Potency entry is “inactive”.

On to `S=c1nc[nH]c2nc[nH]c12`, for which the “activity, negative = cytotoxicity” value was -16.5% [at 42.5 µM] (inactive).

Consider `O=C1CCCCC1`, for which the Potency entry is “inactive”.

`O=C(c1cc(O)c(O)c(O)c1)c1ccc(O)c(O)c1O`: the Potency entry is “inactive”.

Regarding `C=CC(=O)OCCCCCCCC(C)C`, the “activity, negative = cytotoxicity” value was 0.303% (inactive).

As for `O=[N+]([O-])C(CO)(CO)CO`, the Potency entry was “inactive”.

Turning to `CCCCC(CC)COC(C)=O` (stereo not given), the Potency result is “inactive”.

Turning to `OCC1CCCO1` (stereo not given), the Potency result is “inactive”.
